# Experimental data: PubChem BioAssay (Tox21)
# Calls of active or inactive are those of the source. The call rests on the fitted dose curve.
# Test: G protein-coupled receptor (GPCR) small molecule agonists, calcium flux assay: HEK293 wild type cell line counter screen (AID 1920065)
# Conditions: HEK293 WT calcium flux, fluorescence, agonist mode; series mostly up to 57.6 µM; activation: at the top concentration
# Source text: U.S. Tox21 Program National Center for Advancing Translational Sciences [NCATS] Division of Preclinical Innovation [DPI] U.S. Environmental Protection Agency [EPA] National Institutes of Environmental Health Sciences [NIEHS] National Toxicology Program [NTP] U.S. Food and Drug Administration [FDA] Assay overview: The increased intracellular calcium release that occurred upon G protein-coupled receptor (GPCR) activation led to the frequent use of calcium flux assays to detect GPCR activation. For the purpose of studying and screening compounds that may activate GPCR, receptor-overexpressing models were typically generated using Hek293 wild-type (WT) cells. In order to eliminate the compounds that may have induced calcium release for non-specific activation, a counter-assay utilizing calcium flux on Hek293 WT cells was performed. The data were formulated in order to serve as a control for any calcium flux detection utilizing Hek293 cells with either GPCR overexpression or gene modification. The procurement of Hek293 WT cells from ATCC. Fluorescence intensity can be utilized to determine the activation of the compound in a calcium flux assay. As a counter control, this cell line was utilized to screen the Tox21 10K compound library.
# Assay Protocol Summary: Hek293 cells were dispensed at 1500cells/4uL/well in 1536-well black wall/clear bottom plates using a multidrop dispenser. After the assay plates were incubated at a 37 C/5% CO2 incubator for 18 hours, 4 uL of Calcium Dye Solution was added to each well. The plates were incubated at 37 C for 1 hour. For agonist mode, 23 nL of compounds dissolved in DMSO, positive control (ATP) or DMSO only was transferred to the assay plate by a pin tool station. The fluorescence intensity in the plates was measured using FDSS 7000EX kinetic plate reader with a filter set of Ex/Em=480/540 for 3 min at 1 sec intervals. Each test compound was measured at 15 concentrations and in triplicates.
# On the % scale 0 is the no-effect control and ±100 the full control effect; potency means the concentration at half of the fitted maximal effect.
Structure (SMILES),activation,Potency
CC(C)(C)C1=CC(=O)C=C(C(C)(C)C)C1=O,0.206% (inactive),
CCCCCCCOC(=O)CCC,-0.359% (inactive),
Cc1c(-c2cccnc2)c2ccccc2n1CCCCC(=O)O,1.08% (inactive),
CCOC(=O)C(C)Oc1ccc(Oc2nc3ccc(Cl)cc3o2)cc1 (stereo not given),1.29% (inactive),
CC1=C(/C=C/C(C)=C/C=C/C(C)=C/C=O)C(C)(C)CCC1,-0.216% (inactive),
CCCOCC(C)OCC(C)O (stereo not given),-0.0783% (inactive),
Cc1cccc(OCCOc2cccc(C)c2)c1,0.0594% (inactive),
COc1cc(Cl)ccc1Oc1ccc(Cl)cc1Cl,-0.0581% (inactive),
O=C(NO)c1ccccc1,1.27% (inactive),
Cc1c(O)cccc1O,-0.786% (inactive),
OC12N=C(c3ccccc3)SC1Cc1cc(Cl)ccc12 (stereo not given),-1.03% (inactive),
CCCCCCC[N+](CC)(CC)CCCCc1ccc(Cl)cc1,-0.332% [at 26.5 µM] (inactive),
Cc1ncc(COP(=O)(O)O)c(C=O)c1O,0.851% [at 26.5 µM] (inactive),
Nc1ccn(C2CO[C@H](CO)O2)c(=O)n1 (stereo not given in full),,16.9 µM (active)
CCCC(=O)OCC,0.549% (inactive),
CCCCCCCC/C=C\CCCCCCCCO,0.431% (inactive),
CCCCCCCCCCCCCC(=O)OC,0.587% (inactive),
CC(C)n1nc(-c2cc3cc(O)ccc3[nH]2)c2c(N)ncnc21,0.691% [at 26.5 µM] (inactive),
Cc1cc(=O)oc2cc(N(C)C)ccc12,-0.805% (inactive),
N[C@@H](CS)C(=O)O,0.37% (inactive),

Structure (SMILES),activation,Potency
c1ccc(-c2ccc(-c3ccccc3)cc2)cc1,0.1% [at 11.8 µM] (inactive),
ClC(Cl)Cl,-0.28% (inactive),
CC1=CC(=O)/C(=C(/C)O)C(=O)O1,-0.0819% (inactive),
C/C(=C(/OCCOc1ccc(Cl)cc1)c1ccc(Cl)cc1Cl)n1ccnc1,-0.7% [at 26.5 µM] (inactive),
CC1(O)CSC(C)(O)CS1 (stereo not given),0.323% (inactive),
CC(C)NCC(O)COc1ccc(CCOCC2CC2)cc1 (stereo not given),1.04% [at 26.5 µM] (inactive),
CSc1ccc(O)cc1C,-0.901% (inactive),
CC(C)(C(=O)O)c1ccc(C(O)CCCN2CCC(C(O)(c3ccccc3)c3ccccc3)CC2)cc1 (stereo not given),-1.33% [at 26.5 µM] (inactive),
[Ca+2],-0.448% (inactive),
CC1(C)SC(C)(C)SC(C)(C)S1,0.515% (inactive),
Cc1c(F)c(N2CCNC(C)C2)cc2c1c(=O)c(C(=O)O)cn2C1CC1 (stereo not given),-0.0714% [at 26.5 µM] (inactive),
NC(=O)Nc1nc2ccccc2[nH]1,-0.12% (inactive),
CCCCCOC(=O)CCCCC,-0.78% (inactive),
O=[N+]([O-])c1ccc(Nc2ccc(Nc3ccccc3)c(S(=O)(=O)O)c2)c([N+](=O)[O-])c1,0.0991% (inactive),
C[C@@H]1C[C@H]2[C@@H]3C[C@H](F)C4=CC(=O)C=C[C@]4(C)[C@@]3(F)[C@@H](O)C[C@]2(C)[C@@]1(O)C(=O)CO,-0.0005% [at 26.5 µM] (inactive),
CCCOC(OCCC)OCCC,-0.567% (inactive),
NC(=O)C1(N2CCCCC2)CCN(CCCN2c3ccccc3CCc3ccc(Cl)cc32)CC1,0.735% [at 26.5 µM] (inactive),
Nc1nc(N)c2nc(CNc3ccc(C(=O)N[C@@H](CCC(=O)O)C(=O)O)cc3)cnc2n1,0.0296% (inactive),
CC(C)C(C)(C)C(C)(C)C(C)(C)S,2.71% (inactive),
CC(C)(C)c1ccc(OCC2CO2)cc1 (stereo not given),-0.0311% (inactive),
